# The supplement of paper PMC4022240
# ± gives the standard deviation.
# T1: HaloTag-ATRX ADD domain (163-292)
# T1 chain: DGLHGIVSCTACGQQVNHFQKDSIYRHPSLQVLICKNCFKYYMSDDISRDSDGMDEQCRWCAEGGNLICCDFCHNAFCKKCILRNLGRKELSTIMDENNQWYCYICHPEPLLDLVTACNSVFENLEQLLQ
# Tests used:
# Assay in all cases: peptide microarray binding signal (635 nm), min-max normalized on array (fraction of array maximum); higher = stronger binding
# Details in all cases: peptide region: H3 5-17
# [1] = target: T1, HaloTag-ATRX ADD domain (163-292)
# Procedure, shortened: (§1)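 An Axon GenePix 4000B scanned the arrays at 635 nm for signal and at 532 nm to catch misprints. Those arrays held histone 13-mer peptide–cellulose conjugates printed in triplicate on nitrocellulose with a Cy3 tracer, blocked overnight at 4°C and probed for 1 h at 4°C with biotin-labelled HaloTag reader fusions (10 nM to 1 μM) plus streptavidin-Alexa Fluor 647 or with rabbit histone antibodies (1:10,000 to 1:2,000) plus anti-rabbit Alexa 647. Each binding signal is a triplicate-spot mean intensity, scaled min-max within its library.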
# [2] = target: HaloTag-ING2 PHD (mouse Ing2 200-280)
# Procedure, shortened: as §1
# [3] = target: anti-H3K4me3 antibody ab8580
# Procedure, shortened: as §1
# [4] = target: anti-H3K9me3 antibody ab8898
# Procedure, shortened: as §1
# [5] = peptide modifications: H3K9me2 H3K14me1, binder concentration: 1:2,000 dilution
# [6] = peptide modifications: H3K9me2 H3K14me1, binder concentration: 1:10,000 dilution
# [7] = peptide modifications: H3K9me2 H3T11ph, binder concentration: 1:2,000 dilution
# [8] = peptide modifications: H3K9me2 H3T11ph, binder concentration: 1:10,000 dilution
# [9] = peptide modifications: H3K9me3, binder concentration: 1:2,000 dilution
# [10] = peptide modifications: H3K9me3, binder concentration: 1:10,000 dilution
# [11] = peptide modifications: H3K9me2 H3K14me2, binder concentration: 1:2,000 dilution
# [12] = peptide modifications: H3K9me2 H3K14me2, binder concentration: 1:10,000 dilution
# [13] = peptide modifications: H3K9me1 H3T11ph, binder concentration: 1:2,000 dilution
# [14] = peptide modifications: H3K9me1 H3T11ph, binder concentration: 1:10,000 dilution
# [15] = peptide modifications: H3K9me2 H3K14me3, binder concentration: 1:2,000 dilution
# [16] = peptide modifications: H3K9me2 H3K14me3, binder concentration: 1:10,000 dilution
# [17] = peptide modifications: H3K9me2 H3K14ac, binder concentration: 1:2,000 dilution
# [18] = peptide modifications: H3K9me2 H3K14ac, binder concentration: 1:10,000 dilution
# [19] = peptide modifications: H3K9me3 H3K14ac, binder concentration: 1:2,000 dilution
# [20] = peptide modifications: H3K9me3 H3K14ac, binder concentration: 1:10,000 dilution
# [21] = peptide modifications: H3K9me2 H3S10ph, binder concentration: 1:2,000 dilution
# [22] = peptide modifications: H3K9me2 H3S10ph, binder concentration: 1:10,000 dilution
# [23] = peptide modifications: H3K9me2, binder concentration: 1:2,000 dilution
# [24] = peptide modifications: H3K9me2, binder concentration: 1:10,000 dilution
binder,measurement,setting,value
QTARKSTGGKAPR [H3 5-17 Q T A R Kme2 S T G G Kme A P R],peptide microarray binding signal,"[1]; peptide modifications: H3K9me2 H3K14me1, binder concentration: 50 nM",0.00589 ± 7.1e-05
same,peptide microarray binding signal,"[1]; peptide modifications: H3K9me2 H3K14me1, binder concentration: 500 nM",0.015 ± 0.0013
same,peptide microarray binding signal,"[2]; peptide modifications: H3K9me2 H3K14me1, binder concentration: 10 nM",0.00812 ± 0.00048
same,peptide microarray binding signal,"[2]; peptide modifications: H3K9me2 H3K14me1, binder concentration: 100 nM",0.0359 ± 0.0037
same,peptide microarray binding signal,[3]; [5],0.00455 ± 0.00086
same,peptide microarray binding signal,[3]; [6],0.00365 ± 0.00015
same,peptide microarray binding signal,[4]; [5],0.217 ± 0.078
same,peptide microarray binding signal,[4]; [6],0.0891 ± 0.021
QTARKSTGGKAPR [H3 5-17 Q T A R Kme2 S Tph G G K A P R],peptide microarray binding signal,"[1]; peptide modifications: H3K9me2 H3T11ph, binder concentration: 50 nM",0.00201 ± 3.7e-05
same,peptide microarray binding signal,"[1]; peptide modifications: H3K9me2 H3T11ph, binder concentration: 500 nM",0.00319 ± 6.5e-05
same,peptide microarray binding signal,"[2]; peptide modifications: H3K9me2 H3T11ph, binder concentration: 10 nM",0.0031 ± 7.8e-05
same,peptide microarray binding signal,"[2]; peptide modifications: H3K9me2 H3T11ph, binder concentration: 100 nM",0.0022 ± 3.7e-05
same,peptide microarray binding signal,[3]; [7],0.000396 ± 7e-06
same,peptide microarray binding signal,[3]; [8],0.000799 ± 8.3e-06
same,peptide microarray binding signal,[4]; [7],0.0382 ± 0.01
same,peptide microarray binding signal,[4]; [8],0.0291 ± 0.0025
QTARKSTGGKAPR [H3 5-17 Q T A R Kme3 S T G G K A P R],peptide microarray binding signal,"[1]; peptide modifications: H3K9me3, binder concentration: 50 nM",0.00411 ± 0.00036
same,peptide microarray binding signal,"[1]; peptide modifications: H3K9me3, binder concentration: 500 nM",0.00362 ± 0.00095
same,peptide microarray binding signal,"[2]; peptide modifications: H3K9me3, binder concentration: 10 nM",0.00448 ± 6.1e-05
same,peptide microarray binding signal,"[2]; peptide modifications: H3K9me3, binder concentration: 100 nM",0.002126 ± 2.1e-05
same,peptide microarray binding signal,[3]; [9],0.00266 ± 0.00033
same,peptide microarray binding signal,[3]; [10],0.00519 ± 0.00032
same,peptide microarray binding signal,[4]; [9],0.00814 ± 0.0004
same,peptide microarray binding signal,[4]; [10],0.0129 ± 0.0011
QTARKSTGGKAPR [H3 5-17 Q T A R Kme2 S T G G Kme2 A P R],peptide microarray binding signal,"[1]; peptide modifications: H3K9me2 H3K14me2, binder concentration: 50 nM",0.00555 ± 0.0003
same,peptide microarray binding signal,"[1]; peptide modifications: H3K9me2 H3K14me2, binder concentration: 500 nM",0.011 ± 0.00059
same,peptide microarray binding signal,"[2]; peptide modifications: H3K9me2 H3K14me2, binder concentration: 10 nM",0.00937 ± 0.00041
same,peptide microarray binding signal,"[2]; peptide modifications: H3K9me2 H3K14me2, binder concentration: 100 nM",0.00999 ± 0.0011
same,peptide microarray binding signal,[3]; [11],0.00672 ± 0.00077
same,peptide microarray binding signal,[3]; [12],0.00496 ± 0.00056
same,peptide microarray binding signal,[4]; [11],0.175 ± 0.021
same,peptide microarray binding signal,[4]; [12],0.0735 ± 0.0023
QTARKSTGGKAPR [H3 5-17 Q T A R Kme S Tph G G K A P R],peptide microarray binding signal,"[1]; peptide modifications: H3K9me1 H3T11ph, binder concentration: 50 nM",0.00179 ± 4.4e-05
same,peptide microarray binding signal,"[1]; peptide modifications: H3K9me1 H3T11ph, binder concentration: 500 nM",0.003 ± 0.00011
same,peptide microarray binding signal,"[2]; peptide modifications: H3K9me1 H3T11ph, binder concentration: 10 nM",0.002208 ± 2.2e-05
same,peptide microarray binding signal,"[2]; peptide modifications: H3K9me1 H3T11ph, binder concentration: 100 nM",0.00524 ± 0.00071
same,peptide microarray binding signal,[3]; [13],0.000396 ± 4.2e-05
same,peptide microarray binding signal,[3]; [14],0.000285 ± 3.1e-06
same,peptide microarray binding signal,[4]; [13],0.00856 ± 0.0022
same,peptide microarray binding signal,[4]; [14],0.00208 ± 5.1e-05
QTARKSTGGKAPR [H3 5-17 Q T A R Kme2 S T G G Kme3 A P R],peptide microarray binding signal,"[1]; peptide modifications: H3K9me2 H3K14me3, binder concentration: 50 nM",0.00301 ± 0.00046
same,peptide microarray binding signal,"[1]; peptide modifications: H3K9me2 H3K14me3, binder concentration: 500 nM",0.002 ± 0.00021
same,peptide microarray binding signal,"[2]; peptide modifications: H3K9me2 H3K14me3, binder concentration: 10 nM",0.00143 ± 1.7e-05
same,peptide microarray binding signal,"[2]; peptide modifications: H3K9me2 H3K14me3, binder concentration: 100 nM",0.00106 ± 3e-05
same,peptide microarray binding signal,[3]; [15],0.00126 ± 0.00029
same,peptide microarray binding signal,[3]; [16],0.00405 ± 0.0015
same,peptide microarray binding signal,[4]; [15],0.00464 ± 0.0015
same,peptide microarray binding signal,[4]; [16],0.00646 ± 0.0028
QTARKSTGGKAPR [H3 5-17 Q T A R Kme2 S T G G Kac A P R],peptide microarray binding signal,"[1]; peptide modifications: H3K9me2 H3K14ac, binder concentration: 50 nM",0.002382 ± 1.1e-05
same,peptide microarray binding signal,"[1]; peptide modifications: H3K9me2 H3K14ac, binder concentration: 500 nM",0.0103 ± 0.00014
same,peptide microarray binding signal,"[2]; peptide modifications: H3K9me2 H3K14ac, binder concentration: 10 nM",0.0115 ± 0.001
same,peptide microarray binding signal,"[2]; peptide modifications: H3K9me2 H3K14ac, binder concentration: 100 nM",0.00886 ± 0.0033
same,peptide microarray binding signal,[3]; [17],0.00225 ± 0.00054
same,peptide microarray binding signal,[3]; [18],0.00228 ± 0.00034
same,peptide microarray binding signal,[4]; [17],0.0906 ± 0.0013
same,peptide microarray binding signal,[4]; [18],0.0371 ± 0.015
QTARKSTGGKAPR [H3 5-17 Q T A R Kme3 S T G G Kac A P R],peptide microarray binding signal,"[1]; peptide modifications: H3K9me3 H3K14ac, binder concentration: 50 nM",0.005862 ± 5.4e-05
same,peptide microarray binding signal,"[1]; peptide modifications: H3K9me3 H3K14ac, binder concentration: 500 nM",0.0246 ± 0.0026
same,peptide microarray binding signal,"[2]; peptide modifications: H3K9me3 H3K14ac, binder concentration: 10 nM",0.0279 ± 0.0021
same,peptide microarray binding signal,"[2]; peptide modifications: H3K9me3 H3K14ac, binder concentration: 100 nM",0.0183 ± 0.013
same,peptide microarray binding signal,[3]; [19],0.0646 ± 0.051
same,peptide microarray binding signal,[3]; [20],0.089 ± 0.042
same,peptide microarray binding signal,[4]; [19],0.781 ± 0.051
same,peptide microarray binding signal,[4]; [20],0.939 ± 0.11
QTARKSTGGKAPR [H3 5-17 Q T A R Kme2 Sph T G G K A P R],peptide microarray binding signal,"[1]; peptide modifications: H3K9me2 H3S10ph, binder concentration: 50 nM",0.00806 ± 0.00056
same,peptide microarray binding signal,"[1]; peptide modifications: H3K9me2 H3S10ph, binder concentration: 500 nM",0.0147 ± 0.00082
same,peptide microarray binding signal,"[2]; peptide modifications: H3K9me2 H3S10ph, binder concentration: 10 nM",0.03 ± 0.0049
same,peptide microarray binding signal,"[2]; peptide modifications: H3K9me2 H3S10ph, binder concentration: 100 nM",0.0527 ± 0.017
same,peptide microarray binding signal,[3]; [21],0.0068 ± 0.00063
same,peptide microarray binding signal,[3]; [22],0.00639 ± 0.00076
same,peptide microarray binding signal,[4]; [21],0.193 ± 0.067
same,peptide microarray binding signal,[4]; [22],0.0868 ± 0.021
QTARKSTGGKAPR [H3 5-17 Q T A R Kme2 S T G G K A P R],peptide microarray binding signal,"[1]; peptide modifications: H3K9me2, binder concentration: 50 nM",0.0133 ± 0.0071
same,peptide microarray binding signal,"[1]; peptide modifications: H3K9me2, binder concentration: 500 nM",0.0011 ± 2.1e-05
same,peptide microarray binding signal,"[2]; peptide modifications: H3K9me2, binder concentration: 10 nM",0.00334 ± 9.6e-05
same,peptide microarray binding signal,"[2]; peptide modifications: H3K9me2, binder concentration: 100 nM",0.00248 ± 8.6e-05
same,peptide microarray binding signal,[3]; [23],0.00583 ± 0.0036
same,peptide microarray binding signal,[3]; [24],0.0112 ± 0.0032
same,peptide microarray binding signal,[4]; [23],0.00489 ± 0.0019
same,peptide microarray binding signal,[4]; [24],0.003 ± 0.00036
